HT1080 IDH1KD tx: qHTS for induction of synthetic lethality in tumor cells producing 2HG: qHTS for the HT-1080-IDH1KD cell line; 360,000 compounds, 2% hits; HT-1080 IDH1 knockdown viability, ATP luminescence, 48 h; AID 686971, 2013; Potency, µM (highest dose often 46.1 µM), for inactives: top-dose activity, negative = toxicity, most hits filed as cytotoxic;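 note: 0% = DMSO wells and -100% = cell-free medium wells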
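Cytotoxicity counter-line: IDH1KD HT-1080, 48 h, CellTiter-Glo. Curves classed by r2, magnitude and activity.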
DT40 TDP1 no CPT: qHTS for Inhibitors of human tyrosyl-DNA phosphodiesterase 1 (TDP1): qHTS in cells in absence of CPT; DT40 Tdp1-/- hTDP1 cells, no CPT, ATP luminescence, 48 h; Potency, µM (series often up to 46.2 µM), for the others: at the highest dose activity change, negative = growth inhibition, most hits filed as inhibitors; 420,000 compounds, 15% hits; AID 686978, 2013; note: % is set by controls: 0 for no effect and ±100 for the full control effect; nearly all actives have a fitted effect of over 55% in size
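Chicken DT40 Tdp1-/- cells stably complemented with human TDP1 were seeded at 400 cells/well with DMSO in place of 20 nM camptothecin. After compound pinning, cells grew at least 48 hr at 37 °C; viability read by CellTiter-Glo luminescence.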
HepG2 tox: qHTS for Inhibitors of TGF-b: Cytotox Counterscreen. HepG2 CAGA-GFP viability, ATP luminescence, 18 h. Potency, µM (series often up to 46.1 µM), without a hit: top-dose activity change, negative = cytotoxicity, actives largely listed as cytotoxic. 410,000 compounds, 0.76% hits
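HepG2 CAGA-GFP cells (1000/well, DMEM with 1% FBS) received compound, then TGF-beta at 500 pg/mL final, and were incubated 18 hours at 37 degrees C. Viability was read by CellTiter-Glo luminescence. Media-only wells were set as complete cell-killing and DMSO as no toxicity.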
TGFb inhibitor: qHTS for Inhibitors of TGF-b; HepG2 CAGA-GFP TGF-b/SMAD3 reporter, GFP fluorescence, 18 h; TGF-beta stimulated, 500 pg/mL final; Potency, µM (titrated, usually from 46.1 µM), for the others: top-dose activity, negative = inhibition, most hits filed as inhibitors; 410,000 compounds, 1.2% hits; note: % is set by controls: 0 for no effect and ±100 for the full control effect; nearly all actives have a fitted effect of over 65% in size
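Inhibition of TGF-beta-driven CAGA-GFP reporter expression in HEPG2 cells is measured by cellular GFP fluorescence after 18 h stimulation with 500 pg/mL recombinant TGF-beta in 1% FBS medium at 37 degrees C.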
HT1080NT lethal: qHTS for induction of synthetic lethality in tumor cells producing 2HG: qHTS for the HT-1080-NT fibrosarcoma cell line. HT-1080-NT fibrosarcoma viability, CellTiter-Glo ATP luminescence, 48 h. Potency, µM (top dose mostly 46.1 µM), for the others: at the highest dose activity, negative = less viability, usual class: cytotoxic. AID 686970, 2013. 360,000 compounds, 1.6% hits;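 note: NT is the 2HG producing partner of a matched IDH1 knockdown line; 0% = DMSO-treated cells and -100% = media-only wells without cells; nearly all actives have a fitted effect of over 55% in size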
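Fibrosarcoma NT cells, 750 per well in 5% FBS RPMI, were exposed to compound for 48 hours. Viability: CellTiter-Glo luminescence.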
TDP1 cell CPT: qHTS for Inhibitors of human tyrosyl-DNA phosphodiesterase 1 (TDP1): qHTS in cells in presence of CPT; chicken DT40 Tdp1-/-;hTDP1 cells + 20 nM CPT, ATP luminescence, 48 h; Potency, µM (highest dose often 46.2 µM), for inactives: top-dose activity change, negative = growth inhibition, most hits filed as inhibitors; 420,000 compounds, 12% hits; AID 686979, 2013; note: % is set by controls: 0 for no effect and ±100 for the full control effect; nearly all actives have a fitted effect of over 55% in size
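Chicken DT40 Tdp1-/- cells stably complemented with human TDP1 were seeded at 400 cells/well in medium containing 20 nM camptothecin, exposed to pin-transferred compounds, and grown at 37 °C for at least 48 hr. Viability was read as ATP luminescence.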
* hit, by the source's call; ? = inconclusive; . = not tested or not shown; ! = not confirmed by another sample. An excerpt weighted towards active compounds, which were near 17% of everything screened. Calls come from the whole dose curve; as a rule, active = well fitted curve in the direction sought with a large enough effect; inconclusive = small, poorly fitted or top-dose-only effect, or another doubt; inactive = no such curve, though single readings can be large; an effect the other way counts as inactive or inconclusive. Potency is the fitted concentration of half-maximal effect.

SMILES	HT1080 IDH1KD tx	DT40 TDP1 no CPT	HepG2 tox	TGFb inhibitor	HT1080NT lethal	TDP1 cell CPT
O=C(COC(=O)c1n[nH]c(=O)c2ccccc12)NCc1ccccc1	-9%	9.2µM*	-15%	0%	-7%	12µM*
CN(C)C(CNC(=O)c1cc(Br)ccc1Cl)c1ccco1 (stereo unspecified)	9%	-21%	5%	12%	8%	-2%
COc1ccc(NC(=O)CCC(=O)c2cccs2)cc1Cl	3%	1%	-2%	3%	16%	4%
Cc1ccc(NC(=S)Nc2cccnc2)c(S(=O)(=O)N2CCCCC2)c1	?	16µM*	-4%	?	?	23µM*
COc1cc(/C=C/C(=O)c2ccc(O)cc2)ccc1OCC#N	16%	10µM*	-94%	?	24%	8.2µM*
Cc1ccc(S(=O)(=O)N2CCN(c3nc(C(C)C)c4c(c3C#N)CC(C)(C)OC4)CC2)cc1	-29%	16µM*	-8%	3%	-4%	16µM*
CS(=O)(=O)N1CCN(c2nnc(-c3ccccc3)c3ccccc23)CC1	-9%	-23%	-15%	-2%	0%	-15%
CCc1ccc(NC(=O)C2=CC(c3cccs3)=NS(=O)(=O)N2C)cc1	-4%	16µM*	-26%	13µM*!	-3%	?
O=C(CCn1cnc(-c2ccccc2)c1-c1ccccc1)N/N=C/c1ccc(O)cc1	?	?	-16%	0%	?	?
CCOc1ccc(C(C(=O)NCC2CCCO2)N(C(=O)c2snc(C(N)=O)c2N)c2ccccc2F)cc1 (stereo unspecified)	-6%	?	8%	32%	3%	21µM*
O=C(Nc1ccc(SC(F)F)cc1)c1ccc2c(=O)n3c(nc2c1)CCC3	-26%	?	-4%	-20%	3.3µM*	?
CNS(=O)(=O)c1cc(-c2nnc(N3CCOCC3)c3ccccc23)ccc1C	-1%	-3%	-2%	5%	7%	-1%
Cc1ccc(S(=O)(=O)N2CCSC2c2ccco2)cc1 (stereo unspecified)	-5%	18µM*	0%	?	-2%	1%
CCCCCCN1CCN(C2CN(Cc3ccccc3)S(=O)(=O)C2)CC1 (stereo unspecified)	9%	?	-5%	-5%	11%	?
Cc1cc2nc(-c3ccc(F)cc3)c(Cc3ccccc3)n2c(C)c1Br	?	21µM*	-32%	-38%	?	21µM*
CC1(C)CCC(=O)N2CC[C@H]3C[C@H](OC(=O)Nc4ccc(Br)cc4)C[C@@H]1[C@H]32	15%	?	-21%	-18%	0%	35µM*
CCCN1CCC(=O)N([C@H](CO)c2ccccc2)CC1	13%	1%	-5%	4%	13%	-3%
O=C(NCc1ccc(Cl)cc1)C(=O)c1c[nH]c2ccccc12	0%	4%	-46%	?	-4%	?
CC(C)(C)OC(=O)N1CCC(C(=O)Nc2cccc(C(=O)NCc3ccccc3)c2)CC1	-19%	21µM*	1%	1%	-16%	23µM*
CCc1cccc(CN2CCC(CNC(=O)Nc3ccc(Cl)cc3)CC2)c1	9%	?	7%	6%	15%	?
CC1CCc2c(N3CCC(O)CC3)c(F)cc3c(=O)c(C(=O)O)cn1c23 (stereo unspecified)	-15%	?	14%	26%	-2%	?
